Reference: PubChem BioAssay (NCATS)
“And” between values parts separate entries of the source, which are not always exact repeats. Equal values may be shown once. Results filed as inconclusive are left out. The source made the active and inactive calls. Calls come from the whole dose curve; as a rule, active = well fitted inhibition curve with a large enough effect; inconclusive = small, poorly fitted or top-dose-only effect; inactive = flat fitted curve, though single readings scatter.

Tests used:
[1] = Drug repurposing screens with cells derived from glioblastoma tumor samples (AID 1345199); conditions: GBM patient neurospheres viability, ATP luminescence, 48 h; note: nearly all actives have a fitted effect of over 40% in size
Procedure, shortened: (§1)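 Primary testing used CD133+ neurospheres from four GBM patients, seven concentrations, 48 h exposure and ATP-based viability; confirmation added three slower-growing patient lines.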

astro = control astrocytes; test: as above; conditions: viability, ATP luminescence, 48 h; series mostly up to 45.9 µM
Procedure, shortened: as §1

[2] = at 45.9 µM (top of the series), tumour line B
[3] = at 45.9 µM (top of the series), tumour line D
[4] = at 46.1 µM (top of the series), tumour line C
[5] = at 46 µM (top of the series), tumour line A
% is set by controls: 0 for no effect and ±100 for the full control effect.

NC(=O)Oc1ccc(Cc2ccccc2)cc1
inactive: activity, negative = cell killing [1, 2] -5.11% | activity, negative = cell killing [1, 3] -13.8% | activity, negative = cell killing [1, 4] -22.5% | Potency (astro)

COc1ccc2cc([C@H](C)CO)ccc2c1
inactive: activity, negative = cell killing [1, 2] -14.5% | activity, negative = cell killing [1, 3] 4.49% | activity, negative = cell killing [1, 4] -21.2% | Potency (astro)

O=C(O)COc1ccc(CCNS(=O)(=O)c2ccccc2)s1
inactive: activity, negative = cell killing [1, 2] -8.15% | activity, negative = cell killing [1, 3] -13.5% | activity, negative = cell killing [1, 4] -21.9% | Potency (astro)

CCc1ncnc2cc(OC)c(OC)cc12
inactive: activity, negative = cell killing [1, 2] -18.2% | activity, negative = cell killing [1, 3] -1.42% | activity, negative = cell killing [1, 4] -14.3% | Potency (astro)

CC(C)(C)C(=O)OCC(=O)[C@H]1CC[C@H]2[C@@H]3CCC4=CC(=O)CC[C@]4(C)[C@H]3CC[C@]12C
inactive: activity, negative = cell killing [1, 2] -7.01% | activity, negative = cell killing [1, 3] -7.34% | activity, negative = cell killing [1, 4] 0.589% | Potency (astro)

CC[C@H]1NC(=O)[C@@H](NC(=O)c2ncccc2O)[C@@H](C)OC(=O)[C@H](c2ccccc2)NC(=O)[C@@H]2CC(=O)CCN2C(=O)[C@H](Cc2ccccc2)N(C)C(=O)[C@@H]2CCCN2C1=O
inactive: activity, negative = cell killing [1, 2] -1.4% | activity, negative = cell killing [1, 3] 17.7% | activity, negative = cell killing [1, 4] -11% | Potency (astro)

CN[C@H](CC(C)C)C(=O)N[C@H]1C(=O)N[C@@H](CC(N)=O)C(=O)N[C@H]2C(=O)N[C@H]3C(=O)N[C@H](C(=O)N[C@@H](C(=O)O)c4cc(O)cc(O)c4-c4cc3ccc4O)[C@H](O)c3ccc(c(Cl)c3)Oc3cc2cc(c3O[C@@H]2O[C@H](CO)[C@@H](O)[C@H](O)[C@H]2O[C@H]2C[C@](C)(N)C(O)[C@H](C)O2)Oc2ccc(cc2Cl)[C@H]1O (stereo partly specified)
inactive: activity, negative = cell killing [1, 2] -21.4% and -13.5% | activity, negative = cell killing [1, 3] -14.4% and -8.53% | activity, negative = cell killing [1, 4] -11% and 8.66% | Potency (astro)

CC(C)CCC[C@@H](C)[C@H]1CC[C@H]2[C@@H]3CC[C@@H]4C[C@H](O)CC[C@]4(C)[C@H]3CC[C@]12C
inactive: activity, negative = cell killing [1, 2] -2.13% | activity, negative = cell killing [1, 3] -20.8% | activity, negative = cell killing [1, 4] -6.49% | Potency (astro)

CN1C(C(=O)Nc2ccccn2)C(=O)c2sc(Cl)cc2S1(=O)=O (stereo unspecified)
inactive: activity, negative = cell killing [1, 2] -14.7% | activity, negative = cell killing [1, 3] -14% | activity, negative = cell killing [1, 4] -4.03% | Potency (astro)

CC(C)(COP(=O)(O)OP(=O)(O)OC[C@H]1O[C@@H](n2cnc3c(N)ncnc32)[C@H](O)[C@@H]1OP(=O)(O)O)C(O)C(=O)NCCC(=O)NCCS (stereo partly specified)
inactive: activity, negative = cell killing [1, 2] -4.74% | activity, negative = cell killing [1, 3] -6.02% | activity, negative = cell killing [1, 5] -28.8% | Potency (astro)

CC(C)=CCC/C(C)=C/C=C/C(C)=C/C=C/C(C)=C/C=C/C=C(C)/C=C/C=C(C)/C=C/C=C(\C)CCC=C(C)C
inactive: activity, negative = cell killing [1, 2] -10.4% | activity, negative = cell killing [1, 3] -12.4% | activity, negative = cell killing [1, 4] 14.8% | Potency (astro)

CC(C)Cc1ccc([C@@H](C)C(=O)NS(C)(=O)=O)cc1
inactive: activity, negative = cell killing [1, 2] -10.5% | activity, negative = cell killing [1, 3] -14.1% | activity, negative = cell killing [1, 4] -23.4% | Potency (astro)

CC(C)C1=CC2=CC[C@@H]3[C@](C)(CCC[C@@]3(C)C(=O)O)[C@H]2CC1
inactive: activity, negative = cell killing [1, 2] -3.87% | activity, negative = cell killing [1, 3] 2.46% | activity, negative = cell killing [1, 4] -9.17% | Potency (astro)

O=C1c2ccccc2C(=O)C1c1ccc(Cl)cc1
inactive: activity, negative = cell killing [1, 2] -10.4% | activity, negative = cell killing [1, 3] -11.7% | activity, negative = cell killing [1, 4] -10.5% | Potency (astro)

CC(C)CN(C[C@@H](OP(=O)(O)O)[C@H](Cc1ccccc1)NC(=O)O[C@H]1CCOC1)S(=O)(=O)c1ccc(N)cc1
inactive: activity, negative = cell killing [1, 2] -7.11% | activity, negative = cell killing [1, 3] -11.4% | activity, negative = cell killing [1, 4] -18.7% | Potency (astro)

C(=C\c1ccncc1)/c1ccccc1
inactive: activity, negative = cell killing [1, 2] -13.9% and -17.3% | activity, negative = cell killing [1, 3] -13.7% and -5.95% | activity, negative = cell killing [1, 4] -11.5% | Potency (astro)

C[C@@H]1C[C@H]2[C@@H]3C[C@H](F)C4=CC(=O)C=C[C@]4(C)[C@@]3(Cl)[C@@H](O)C[C@]2(C)[C@H]1C(=O)COC(=O)C(C)(C)C
inactive: activity, negative = cell killing [1, 2] -18.4% | activity, negative = cell killing [1, 3] -9.89% | activity, negative = cell killing [1, 4] -26.7% | Potency (astro)

C=CC[N+]1([C@H]2C[C@H]3[C@@H]4CC[C@H]5C[C@H](O)[C@@H](N6CCOCC6)C[C@]5(C)[C@H]4CC[C@]3(C)[C@H]2OC(C)=O)CCCC1
inactive: activity, negative = cell killing [1, 2] -3.03% | activity, negative = cell killing [1, 3] -12.4% | activity, negative = cell killing [1, 4] -21.7% | Potency (astro)

O=C1CC[C@@H](C(=O)N[C@H]2C[C@@H]2c2ccccc2)N1
inactive: activity, negative = cell killing [1, 2] -8.87% | activity, negative = cell killing [1, 3] -2.23% | activity, negative = cell killing [1, 4] 4.74% | Potency (astro)

Cc1ccc(S(=O)(=O)NC(=O)N[C@@H](C)Cc2ccccc2)cc1
inactive: activity, negative = cell killing [1, 2] -12% | activity, negative = cell killing [1, 3] -19.4% | activity, negative = cell killing [1, 4] -17.1% | Potency (astro)

Cc1nc(NS(=O)(=O)c2ccc(N)cc2)nc(C)c1Br
inactive: activity, negative = cell killing [1, 2] -13% | activity, negative = cell killing [1, 3] -4.79% | activity, negative = cell killing [1, 5] -28.7% | Potency (astro)

CC(C)(Oc1ccc(C2CCCc3ccccc32)cc1)C(=O)O (stereo unspecified)
inactive: activity, negative = cell killing [1, 2] -18.2% | activity, negative = cell killing [1, 3] -16.7% | activity, negative = cell killing [1, 5] -21.9% | Potency (astro)

CC(=O)N[C@@H]([C@@H](O)[C@H](O)[C@H](O)CO)[C@@H](O)CC(=O)C(=O)O
inactive: activity, negative = cell killing [1, 2] -12% | activity, negative = cell killing [1, 3] -21.2% | activity, negative = cell killing [1, 4] -14.1% | Potency (astro)

CC(C)C[C@@H](NC(=O)[C@@H](O)[C@H](N)Cc1ccccc1)C(=O)O
inactive: activity, negative = cell killing [1, 2] -12.5% | activity, negative = cell killing [1, 3] -2.21% | activity, negative = cell killing [1, 4] -22.2% | Potency (astro)
